Source: PubChem BioAssay
A selection: hits, their analogues and other compounds. The true share with any hit is near 1.1%.
PI4K2A block – inhibitors of human PI4K2A. AID 1346378. activity change, negative = inhibition, % at 76.9 µM. 420,000 tested, 0.13% active. purified PI4K2A, ADP-Glo luminescence, 1 h; hits give low values; in the data active = activity change below about -50%; inconclusive = mostly about -30% to -49%;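 note: -100% = wells without enzyme as full effect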
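Compounds are screened against recombinant PI4K2A using PI as substrate and ATP, the latter dispensed at 300 microM. Reactions run one hour at ambient temperature before ADP-Glo detection; full inhibition defined by wells lacking enzyme.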
TrxR1 inh – rat TrxR1 inhibition; O89049; recombinant rTrxR1, NADPH fluorescence consumption, selenite substrate; Potency, µM (doses to about 114 µM), without a hit: at the highest dose activity change, negative = inhibition, hits mostly inhibitors; 390,000 tested, 1% active; AID 588453; note: potency is the fitted concentration of half-maximal effect; nearly all actives have a fitted effect of over 65% in size
Target sequence (O89049 whole entry, looked up): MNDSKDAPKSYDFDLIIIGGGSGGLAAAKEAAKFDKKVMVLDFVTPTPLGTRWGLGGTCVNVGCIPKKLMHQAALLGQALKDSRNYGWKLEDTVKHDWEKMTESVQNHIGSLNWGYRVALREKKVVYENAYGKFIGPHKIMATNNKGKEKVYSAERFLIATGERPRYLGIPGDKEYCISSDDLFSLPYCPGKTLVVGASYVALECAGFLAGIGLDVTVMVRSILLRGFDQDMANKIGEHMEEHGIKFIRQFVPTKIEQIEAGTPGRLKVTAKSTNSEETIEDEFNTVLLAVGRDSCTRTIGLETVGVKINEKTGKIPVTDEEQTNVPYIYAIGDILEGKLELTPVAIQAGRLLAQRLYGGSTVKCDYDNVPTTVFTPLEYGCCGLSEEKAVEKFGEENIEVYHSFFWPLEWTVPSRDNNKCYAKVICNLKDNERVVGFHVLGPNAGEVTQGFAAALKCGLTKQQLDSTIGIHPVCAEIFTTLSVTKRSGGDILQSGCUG
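Rat TrxR1 (90 nM in the dispensed reagent) was pre-reduced with 400 uM NADPH for 5 min at room temperature, then incubated with compound for 15 min. After 400 uM selenite was added, NADPH fluorescence (Ex 340/Em 450 nm) was followed for 8 min.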
GALK inh – inhibitors of human galactokinase. P51570. Purified GALK, Kinase-Glo residual ATP luminescence. Potency, µM (titrated, usually from 57.5 µM), for inactives: at the top dose activity change, negative = inhibition, actives largely listed as inhibitors. 270,000 tested, 0.007% active. AID 1868; note: potency is the fitted concentration of half-maximal effect
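Galactose (100 uM) and ATP (35 uM) were turned over by 5 nM GALK for 1 h at RT. Kinase-Glo Plus then converted the remaining ATP into a luminescent signal.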
TrxR1 substrate – rat thioredoxin reductase 1 substrate activity. Potency, µM (series often up to 114 µM), for the others: at the top dose activity change, negative = substrate turnover. O89049. purified TrxR1 substrate turnover, NADPH consumption readout. 390,000 tested, 0.01% active; note: potency is the fitted concentration of half-maximal effect; nearly all actives have a fitted effect of over 50% in size
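Rat TrxR1, dispensed at 90 nM, was prereduced with 400 uM NADPH (final) for 5 min at ~22 deg C, then incubated with compound 15 min before 400 uM selenite. A first-read NADPH fluorescence drop versus no-compound background flagged substrates.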
Numbers without * were called inactive; ? = inconclusive; / = no result shown; [ ] = dose if it differs, or a comment. Unless noted, calls come from the whole dose curve; as a rule, active = well fitted curve in the direction sought with a large enough effect; inconclusive = small, poorly fitted or top-dose-only effect, or another doubt; inactive = no such curve, though single readings can be large; an effect the other way counts as inactive or inconclusive. Unless noted, % is set by controls: 0 for no effect and ±100 for the full control effect.

SMILES	PI4K2A block	TrxR1 inh	GALK inh	TrxR1 substrate
O=C1C=C(NCc2ccccc2)CCC1	-5	6%	-1%	-3%
COc1ccc(N2C(=O)C(Cl)=C(Oc3cccc(OC)c3)C2=O)cc1	-6	0.45µM*	2%	-14%[57.1 µM]
Cc1occc1C(=O)NCCCCNC(=O)c1ccoc1C	-4	?	-1%	-4%
O=C(NC(NNc1ccc([N+](=O)[O-])cc1)(C(F)(F)F)C(F)(F)F)c1ccc(F)cc1	-2	28µM*	1%	-25%
CCN(CCO)C1CC(=O)N(c2ccccc2C)C1=O (stereo not given)	6	50µM*	0%	0%
c1cc2c3c(c1)CCCN3CCC2	/	9%	/	5%
OCC1NCC(O)C(O)C1O (stereo not given)	3	-3%[57.1 µM]	/	0%[57.1 µM]
Cc1ccc(-c2c(C#N)c(N)nc3c2CCCC3)o1	7	32µM*	-2%	13%
CC(=O)c1ccc(-n2c(CCC(=O)O)ccc2-c2ccccc2)cc1	-5	?	5%	3%
COc1ccc(Cn2nnnc2C(c2ccc(N(C)C)cc2)N2CCC(C(N)=O)CC2)cc1 (stereo not given)	2	7.1µM*	4%	0%[57.1 µM]
Cc1ccc(/C=C/C(=O)Nc2ncc(C)s2)o1	-2	40µM*	1%	5%
CC(C)(C)C(=O)CSc1n[nH]c(-c2ccccc2)n1	/	7%	/	-2%
Cc1ccc(Cl)cc1NC(=O)C1CCN(C(=O)c2cnn(-c3ccccc3)c2-n2cccc2)CC1	3	7%	/	2%
NS(=O)(=O)c1ccc(-c2ccc(/C=C3\NC(=S)NC3=O)o2)cc1	-4	13µM*	/	3%[57.1 µM]
O=[N+]([O-])c1cc([N+](=O)[O-])c2nonc2c1Nc1ccccc1O	-9	-22%	-2%	-14%
COc1cccc(CNC(=O)c2c3c(nc4ccccc24)C(=O)N(C2CCCCC2)C3)c1	2	10%[57.1 µM]	/	-2%[57.1 µM]
CN(C)c1ccc(CNC(=O)c2ccc3nc(CCc4ccccc4)oc3c2)cc1	-6	3%[57.1 µM]	/	-4%[57.1 µM]
COc1ccccc1NC(=S)NN=C(C)c1ccccn1	-13	11µM*	/	-6%
CCOc1ccccc1NC(=O)/C=C/C(N)=O	-3	25µM*	-1%	10%
O=C1NC2c3c(Cl)sc(Cl)c3C(=O)C2O1 (stereo not given)	15	6.3µM*	/	-5%
CCCCS(=O)(=O)c1oc(-c2ccc(F)cc2)nc1S(=O)(=O)c1ccccc1	57	1.1µM*	/	-3%
CCOC(=O)C1=C(C)N(c2ccc(OC)cc2)C(=O)/C1=C\c1ccc(O)c(OCC)c1	-3	40µM*	-1%	-3%
CCOC(=O)N1CCC(n2c(=O)[nH]c3cc(Cl)ccc32)CC1	4	/	/	/
c1cc2c(cc1C1CCCN1)OCCCO2 (stereo not given)	-7	45µM*	-3%	4%
O=C1NCCCC2c3c(cc(Br)c(O)c3Br)OC12N1CCOCC1 (stereo not given)	1	16µM*	3%	-6%
SMILES	PI4K2A block	TrxR1 inh	GALK inh	TrxR1 substrate
CCN(CC)CCN(C(=O)CCS(=O)(=O)c1ccccc1)c1nc2cc(OC)c(OC)cc2s1	4	11µM*	-1%	-3%
COc1ccc(C(=O)Nc2cc(C(=O)c3ccccc3)c(C)oc2=O)cc1	4	11µM*	-3%	-3%
COC(=O)c1ccc(O)cc1	1	3%[57.1 µM]	-1%	11%[57.1 µM]
O=[N+]([O-])C(/C=C(\Cl)[N+](=O)[O-])=C1N(Cc2ccc(Cl)nc2)CCN1Cc1ccc(Cl)nc1	-5	1.8µM*	-6%	-10%
CCC(=O)OCC(=O)N=c1sccn1Cc1ccccc1Cl	-3	-12%	1%	-8%
O=C(O)CCN1C(=O)/C(=C/c2ccc(-c3nc4ccccc4s3)o2)SC1=S	0	?	2%	-24%
CCCOc1ccc(N)cc1N	-58*	?	-1%	1%[57.1 µM]
Cc1ccc(C(=O)NCCSC(C)(C)C)cc1	-59*	12%[57.1 µM]	2%	-5%[57.1 µM]
O=C(O)c1ccc(Oc2nc3ccccc3s2)cc1	-61*	-1%[11.4 µM]	/	5%[11.4 µM]
COC(=O)c1cccc(-c2ccc(C(c3c(C)[nH][nH]c3=O)c3c(C)[nH][nH]c3=O)o2)c1	?	5%[57.1 µM]	1%	-1%[57.1 µM]
C/C(=N/NS(=O)(=O)c1ccccc1)c1ccc(NC(=O)C2CC2)cc1	-4	6%[57.1 µM]	-1%	-1%[57.1 µM]
CC1(C)CC(=O)C(C(C2=C(O)CC(C)(C)CC2=O)c2ccc(O)c([N+](=O)[O-])c2)=C(O)C1	-14	13µM*	-4%	-7%
O=C1COc2ccc(C(=O)COC(=O)c3ccc([N+](=O)[O-])cc3Cl)cc2N1	-2	50µM*	/	-11%
O=C(Nc1cccc(F)c1)/C(=C/c1ccco1)NC(=O)c1ccco1	-7	45µM*	-11%	-17%
CCOc1cc(CNc2ccc(O)cc2)ccc1OCc1ccc(Cl)cc1	-55*	50µM*	/	-8%
COc1ccc(/C=C2\SC(=S)N(C(Cc3ccccc3)C(=O)O)C2=O)cc1 (stereo not given)	-5	7%[57.1 µM]	5%	-2%[57.1 µM]
CCOc1ccc(C(=O)Nc2ccc(C(=O)OCc3cc(=O)n4c(C)csc4n3)cc2)cc1	2	6%[57.1 µM]	/	1%[57.1 µM]
CC(=O)Nc1c(I)cc(I)c(C(=O)O)c1I	1	/	/	/
Clc1ncc(C#Cc2ccccc2)c2ncncc12	/	18µM*	/	35%
O=C(NCc1ccccc1)c1ccc2nc(-c3ccco3)c(-c3ccco3)nc2c1	-66*	?	-1%	-5%
CC(=O)N(Cc1c(C)nn(-c2ccccc2)c1Cl)c1ccc(Cl)cc1	-1	-7%	-4%	-12%
Cc1ccccc1-c1ccc(C(=O)NCc2ccccc2)o1	1	27%[57.1 µM]	/	25%[57.1 µM]
O=C(/C=C/c1ccco1)N(Cc1cccc(Cl)c1)C1CCS(=O)(=O)C1 (stereo not given)	-25	8.9µM*	0%	7%[57.1 µM]
Cc1nc2c(c(C)c1CCC(=O)Nc1cccc(C(F)(F)F)c1)c(=O)n(C)c(=O)n2C	-1	19%	/	-2%
CC(C)(C)n1ncc2c(=O)n(Cc3ccc(F)c(F)c3F)cnc21	/	27%	/	9%
SMILES	PI4K2A block	TrxR1 inh	GALK inh	TrxR1 substrate
NC(N)=NN=C(/C=C/c1ccc([N+](=O)[O-])o1)/C=C/c1ccc([N+](=O)[O-])o1	-20	/	/	/
CCOc1ccc(N(CC(=O)Nc2c(C)n(C)n(-c3ccccc3)c2=O)S(=O)(=O)c2cccs2)cc1	1	/	/	/
O=C(CC1Sc2ncnn2C1=O)Nc1ccc(Cl)cc1 (stereo not given)	2	?	-1%	8%[57.1 µM]
Cc1ccc(S(=O)(=O)c2nc(Cc3ccccc3)oc2N2CCOCC2)cc1	14	4.5µM*	/	9%
COc1ccc(/C(O)=C2/C(=O)C(=O)N(CCN3CCOCC3)C2c2ccccn2)cc1 (stereo not given)	-19	50µM*	4%	-3%
O=C(NCc1ccccc1Cl)C1CCN(S(=O)(=O)Cc2ccccc2)CC1	2	-5%	/	-6%
Cc1ccc(C(=O)Sc2cccccc2=O)cc1	-12	0.63µM*	/	3%[57.1 µM]
CCN(c1ccccc1)S(=O)(=O)c1cc(-c2onc(C)c2C)ccc1OC	-2	11%[57.1 µM]	/	4%[57.1 µM]
Cc1cc(-c2nnc(-c3ccccc3)c(-c3ccccc3)n2)c(C)o1	-5	32µM*	1%	-1%
